Compound activity deposited in PubChem BioAssay by National Center for Advancing Translational Sciences (NCATS).
FMDV inh – antivirals against foot and mouth disease virus; FMDV antiviral cell-based qHTS; 410,000 tested, 1.2% active; Potency, µM (top dose mostly 57.9 µM), hits mostly inhibitors; AID 1159524; calls by dose curve; tested in HEK293T cells; further: read-out not given here; nearly all actives have a fitted effect of over 45% in size
Vaccinia mCherry – inhibitors of vaccinia virus infection (mCherry reporter signal) | Vaccinia virus mCherry reporter infection, fluorescence | Potency, µM (highest dose often 36.5 µM), actives largely listed as inhibitors | 310,000 tested, 0.63% active; calls by dose curve; tested in A549 cells; further: nearly all actives have a fitted effect of over 35% in size
HCV inhibitor – inhibitors of hepatitis C virus infection | Huh7.5.1 HCVcc-Cre infection, luciferase reporter, 44 h | Potency, µM (titrated, usually from 41.8 µM), usual class: inhibitors | 340,000 tested, 3.4% active
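Infectious HCV cell culture screen: compound-treated cells (1,000/well, pre-plated 4 h) are infected with HCVcc-Cre at roughly 0.5 moi and grown 44 h. Infection is quantified by luciferase signal after 15 min substrate incubation at room temperature.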
VACV Venus inh – vaccinia inhibition (Venus reporter). AID 720580. Potency, µM (series often up to 36.5 µM), most hits filed as inhibitors. 330,000 tested, 0.46% active. Vaccinia virus Venus reporter expression, fluorescence; calls by dose curve; tested in A549 cells; further: nearly all actives have a fitted effect of over 30% in size
HCMV inh – inhibitors of human cytomegalovirus; HFF cells, HCMV-luciferase reporter, 72 h; stronger effect = lower value; activity change, negative = inhibition, % at 57.5 µM; 410,000 tested, 4.5% active; AID 1259415; in the data active means activity change below about -60%; inconclusive means no clear call, values can overlap the other calls; inactive means above about -39%
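Luciferase read-out from HCMV-luciferase-infected HFFs (MOI 1 PFU/cell) 72 h post infection at 37C; compounds added after 16 h cell attachment; activity normalized between buffer-only basal and Salinomycin (10uM) inhibitor controls.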
Sm TGR block – inhibitors of Schistosoma mansoni thioredoxin glutathione reductase. Q962Y6. purified TGR, DTNB reduction, TNB absorbance 405 nm. Potency, µM (top dose mostly 114 µM), actives largely listed as inhibitors. 360,000 tested, 3% active. AID 485364; further: nearly all actives have a fitted effect of over 60% in size
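TGR 20 nM + NADPH 100 uM (dispensed conc.), cpd preinc 15 min RT; start with NADPH (500 uM addition) then DTNB (15 mM addition). Kinetic TNB absorbance, 405 nm filter. Four-parameter Hill fit across titration.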
A number is an active result; i = inactive; ? = inconclusive; nt = no result given; [ ] = another dose, or the depositor's remark. Most compounds without a hit are left out; they make up all but 9.3% or so of the library. Unless noted, the call rests on the fitted dose curve; in most records, active means well fitted curve in the direction sought with a large enough effect; inconclusive means small, poorly fitted or top-dose-only effect, or another doubt; inactive means no such curve, though single readings can be large; an effect the other way counts as inactive or inconclusive.

SMILES | FMDV inh | Vaccinia mCherry | HCV inhibitor | VACV Venus inh | HCMV inh | Sm TGR block
CC[C@]12c3[nH]c4ccc(Cl)cc4c3CCN1C(=O)[C@@H](CC(=O)NCc1cccc(C(F)(F)F)c1)C[C@@H]2C(=O)N1CCN(C(=O)C2CC2)CC1 | ? | i | 35µM | ? | i | nt
Cc1cc(C)c(-n2c(SCCS(=O)(=O)c3ccc(F)cc3)n[nH]c2=O)c(C)c1 | i | 2µM | i | 2.8µM | i | i
COC(=O)c1cc(-c2ccccc2)sc1N | i | i | 2µM | i | i | i
Cc1ccc(NS(=O)(=O)c2c(C(=O)N3CCCCCC3)c(C)n(C)c2C)c(C)c1 | i | i | i | i | i | i
CCC(C)Sc1ccc(-c2nc3ccc(Cl)cn3c2NCc2ccccc2)cc1 (centres undefined) | i | i | i | i | i | nt
COc1ccc(C2C3=C(CCCC3=O)Nc3c(-c4ccccc4)c(C)nn32)cc1 (centres undefined) | i | i | i | i | nt | i
CCOC(=O)N1C/C(=C\c2ccccc2)C(=O)/C(=C/c2ccccc2)C1 | 20µM | ? | i | ? | -101.3 | i
Cn1c(Br)nc2c1c(=O)n(Cc1ccccc1)c(=O)n2C | i | i | i | i | i | i
CC1C(=O)N(Cc2ccc(F)cc2)c2ccccc2N1C(=O)c1c(F)cccc1F (centres undefined) | 22.4µM | nt | ? | nt | -72.9 | i
Cc1ccc(C)c(C(=O)COC(=O)c2n[nH]c3ccccc23)c1 | i | i | i | i | -60.7 | nt
COC(=O)C1=C(C)N(CCc2ccc(OC)c(OC)c2)C(=O)C1 | i | nt | i | i | i | i
Cc1noc(C)c1S(=O)(=O)N1CCCN(C(=O)/C=C/c2ccccc2F)CC1 | i | nt | i | nt | i | i
O=C(CSc1nnc2ccccn12)Nc1ccc2c(c1)OCCO2 | i | i | i | i | i | i
COc1ccc(C2NCc3ccc4c(c3-n3cccc32)OCO4)cc1O (centres undefined) | i | nt | 0.562µM | ? | nt | i
C=CCn1c(C(C)NC(=O)CCC)nc2ccccc21 (centres undefined) | nt | i | 11.2µM | i | -61.9 | i
O=C1c2cccc3cc([N+](=O)[O-])cc(c23)C(=O)N1/N=C/c1ccc(O)cc1O | ? | i | ? | i | -78.5 | ?
CCOc1nc(C#N)nc(N2CCOCC2)n1 | nt | i | nt | i | nt | nt
Cc1c(NC(=S)N/N=C/c2ccc(N(C)C)cc2)c(=O)n(-c2ccccc2)n1C | i | i | i | i | i | i
C=CCn1c(Cc2c(C)[nH]c3ccccc23)nnc1SCC(=O)NCc1ccc(F)cc1 | i | nt | i | ? | i | 32µM
COc1cc(NS(=O)(=O)c2cc3[nH]c(=O)[nH]c3cc2C)cc(OC)c1OC | i | i | nt | i | i | i
O=C(N/N=C/c1c(-c2ccccc2)[nH]c2ccccc12)c1cccnc1 | i | nt | 10µM | nt | i | i
Cc1nc2c(c3c1[nH]c1ccccc13)C(O)CC(C)(C)C2 (centres undefined) | ? | ? | ? | i | -90 | i
COc1ccccc1NC(=O)Cc1noc(CSc2cc(C)c3ccccc3n2)n1 | i | nt | 11.2µM | nt | i | i
COc1ccc(N2C(=O)CC(Nc3ccc(N4CCOCC4)cc3)C2=O)c(OC)c1 (centres undefined) | i | i | i | i | i | 28.2µM
CCOC(=O)c1ccc(N2C(=O)c3n[nH]c(-c4ccco4)c3C2c2ccc(OC)cc2OC)cc1 (centres undefined) | ? | i | nt | i | -105.2 | i
SMILES | FMDV inh | Vaccinia mCherry | HCV inhibitor | VACV Venus inh | HCMV inh | Sm TGR block
O=C(COc1ccc(Cl)cc1Cl)NN=C1c2ccccc2-c2ccccc21 | ? | i | i | i | -61.3 | i
CCN(C(=O)c1cc2c(C)nc3ccccc3c2o1)c1cc(Cl)ccc1OC | ? | i | 10µM | i | ? | i
c1ccc(CSc2ccc(-c3ccco3)nn2)cc1 | i | i | i | i | i | 22µM
O=C(NCCCN1CCCC1=O)C1CCN(S(=O)(=O)c2cc(C(F)(F)F)ccc2Cl)CC1 | i | nt | i | nt | i | i
CCOC(=O)/C(=C\C=C1/Sc2ccccc2N1CC)C(C)=O | i | ? | ? | i | -63.6 | i
COC(=O)[C@@]1(Cc2ccc(F)cc2)[C@H]2c3cc(C(=O)N(C)C)n(CCF)c3C[C@H]2CN1C(=O)c1ccccc1 | i | i | nt | i | i | nt
C=CCNC(=O)c1onc(CSc2cc(C)cc(C)c2)c1C(=O)NCC=C | i | 3.2µM | ? | nt | ? | i
Cc1cc(C(=O)NNc2ccc(C(C)C)cc2)n(C(C)(C)C)n1 | i | nt | i | nt | i | ?
CCn1c2ccccc2c2cc(/C=N/n3c(C)nnc3C)ccc21 | nt | i | 3.5µM | i | i | i
CCN(CC)S(=O)(=O)c1ccc(C2=NOC3(C2)N(C)c2ccccc2C3(C)C)cc1 (centres undefined) | i | i | i | i | -76 | i
OCCNc1c2c(nc3ccccc13)CCCC2 | i | i | i | i | i | i
Cc1cc(C)cc(NC(=O)c2cc(S(=O)(=O)NCCC3=CCCCC3)ccc2F)c1 | i | i | nt | i | i | i
Cc1ccc(NC(=O)COc2cccc(C)c2C)cc1S(=O)(=O)N1CCCCCC1 | ? | i | 6.31µM | i | ? | i
Cc1cc(C)c(S(=O)(=O)NCc2cn3c(C)csc3n2)c(C)c1 | i | i | i | i | i | i
COc1cccc(NC(=S)NCCC(c2ccccc2)c2ccccc2)c1 | i | nt | ? | ? | i | i
CN1CCc2nc(SCC(=O)Nc3ccc(F)cc3)c(C#N)cc2C1 | nt | nt | i | nt | nt | 28µM
CCCCNC(=O)c1nc2ccccc2nc1-c1ccc(F)c(F)c1 | nt | nt | nt | nt | i | nt
COc1cc(C(=O)/C=C/c2cccnc2)c([N+](=O)[O-])cc1OC | 14µM | 13µM | ? | 11µM | -100 | ?
CCOC(=O)C1(CCOc2ccccc2)CCN(Cc2ccc(O)c(OCC)c2)CC1 | i | ? | ? | i | i | 45µM
O=C(NCCc1ccc(F)cc1)C(=O)NCC(c1cccs1)S(=O)(=O)c1ccccc1 (centres undefined) | ? | i | nt | i | i | i
COc1cc(OC)cc(C(=O)NCCCCCCNC(=O)c2cc(OC)cc(OC)c2)c1 | i | i | 7.08µM | i | i | i
c1ccc(N2CCN(c3nc4ccccc4n4cnnc34)CC2)cc1 | ? | ? | i | i | i | i
Cc1c(-c2nsc(NC(=O)c3ccc(Cl)cc3)n2)nnn1-c1ccc(C(C)C)cc1 | i | i | nt | i | -78.8 | i
COc1ccc(OC(C)C(=O)Nc2cccc(F)c2)cc1 (centres undefined) | i | i | i | i | i | i
CCn1cc(C2=NC(C(C)C)CO2)c2ccccc21 (centres undefined) | i | ? | ? | ? | i | i
CCNC(=S)N1CCN(Cc2ccc3c(c2)OCO3)CC1 | i | nt | i | nt | i | i
CC(C)C[C@H]1CN([C@@H](Cc2ccccc2)CN2CCC[C@@H]2CN2C(=O)C(=O)NC[C@@H]2Cc2ccc(O)cc2)C(=O)C(=O)N1CC1CCCCC1 | i | i | nt | i | i | nt
COC(=O)CN1C(=O)CSc2ccc(S(=O)(=O)Nc3ccc(Cl)cc3C)cc21 | i | i | nt | i | i | i
